# Test results reported in PubChem BioAssay (NCATS).
# Several values for one entry are separate records, joined by “and”; a condition that tells them apart may be missing. Equal values may be shown once. Results filed as inconclusive are left out. A number with no mark means an inactive call. Activity calls are given as the source filed them. The call rests on the fitted dose curve; in most records, active means well fitted curve in the direction sought with a large enough effect; inconclusive means small, poorly fitted or top-dose-only effect, or another doubt; inactive means no such curve, though single readings can be large; an effect the other way counts as inactive or inconclusive.
# Tests used:
# [1] = target: Cellular tumor antigen p53 (Homo sapiens) (UniProt P04637); test: Primary qHTS for small molecule compounds that upregulate eGFP-tagged delta133p53alpha (in N-terminal) cells. (AID 2060322); details: NCI-H358 eGFP-delta133p53alpha fluorescence, 24 h; activation: stronger effect = higher value; further: nearly all actives have a fitted effect of over 75% in size; further: potency means the concentration at half of the fitted maximal effect;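 on activation: series mostly up to about 56 µM; 0% = DMSO vehicle and 100% = reference activator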
# Sequence of Cellular tumor antigen p53 (Homo sapiens) (P04637 whole entry, looked up): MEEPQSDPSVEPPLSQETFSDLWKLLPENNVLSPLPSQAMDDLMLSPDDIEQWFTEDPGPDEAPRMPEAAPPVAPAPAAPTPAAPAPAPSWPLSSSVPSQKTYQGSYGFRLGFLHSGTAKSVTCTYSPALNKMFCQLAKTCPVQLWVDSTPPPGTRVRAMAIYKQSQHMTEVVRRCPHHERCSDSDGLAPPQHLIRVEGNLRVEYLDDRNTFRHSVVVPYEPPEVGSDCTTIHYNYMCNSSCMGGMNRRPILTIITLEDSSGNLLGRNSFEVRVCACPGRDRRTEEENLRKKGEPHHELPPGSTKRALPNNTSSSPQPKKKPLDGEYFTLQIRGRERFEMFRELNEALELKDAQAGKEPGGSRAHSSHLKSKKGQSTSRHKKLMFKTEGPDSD
# Method in brief: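 NCI-H358 cells pre-induced 24 h with 10 ng/ml doxycycline to express N-terminal eGFP-delta133p53alpha, then dosed 24 h at 37C without doxycycline; fixed, Hoechst-stained, GFP intensity by laser scanning cytometry, normalized to DMSO (0%) and 57.5 uM 5-azacytidine (100%).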
# [2] = target: Aldehyde dehydrogenase, mitochondrial (Homo sapiens) (UniProt P05091); test: qHTS for Inhibitors of the Aldehyde Dehydrogenase Family (ALDH2) Primary screen (AID 2061308);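 further: plate controls were vehicle for no effect and reference inhibitor for full effect; nearly all actives have a fitted effect of over 55% in size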
# [3] = target: Retinaldehyde dehydrogenase 3 (Homo sapiens) (UniProt P47895); test: qHTS for Inhibitors of the Aldehyde Dehydrogenase Family (ALDH1A3) Primary screen (AID 2061315);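 further: plate controls were DMSO vehicle for no effect and reference inhibitor for full effect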
# [4] = BET inhibitor-based combinations targeting novel dependencies in MECOM-rearranged (r) AML: MV-4-11 cell line (AID 2202233); further: potency means the concentration at half of the fitted maximal effect; nearly all actives have a fitted effect of over 45% in size
# Method in brief: (§1)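 Activity is given as area under the curve and as Z-AUC, mean-centred within each cell line. It comes from 11-point dose curves normalized to DMSO and empty wells. CellTiter-Glo luminescence was read after 48 hr drug exposure of 500 cells/well.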
# [5] = BET inhibitor-based combinations targeting novel dependencies in MECOM-rearranged (r) AML: AML-191 cell line (AID 2202236; further: nearly all actives have a fitted effect of over 35% in size; further: potency means the concentration at half of the fitted maximal effect)
# Method in brief: (§2)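 Cells were plated at 500 per well and exposed to an 11-point dose series of each drug for 48 hr. Viability was measured by CellTiter-Glo luminescence, normalized to DMSO and empty-well controls, and summarized as AUC and per-cell-line Z-AUC.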
# [6] = BET inhibitor-based combinations targeting novel dependencies in MECOM-rearranged (r) AML: AML-194 cell line (AID 2202237; further: nearly all actives have a fitted effect of over 40% in size; further: potency means the concentration at half of the fitted maximal effect)
# Method in brief: as §2
# [7] = BET inhibitor-based combinations targeting novel dependencies in MECOM-rearranged (r) AML: HNT-34 cell line (AID 2202234); further: nearly all actives have a fitted effect of over 35% in size; further: potency means the concentration at half of the fitted maximal effect
# Method in brief: as §1
# [8] = BET inhibitor-based combinations targeting novel dependencies in MECOM-rearranged (r) AML: UCSD-AML1 cell line (AID 2202235); further: nearly all actives have a fitted effect of over 40% in size; further: potency means the concentration at half of the fitted maximal effect
# Method in brief: as §1
# [9] = target: Retinaldehyde dehydrogenase 3 (Homo sapiens) (UniProt P47895); test: qHTS for Inhibitors of the Aldehyde Dehydrogenase Family (ALDH1A3) Confirmatory screens (AID 2061311); further: potency means the concentration at half of the fitted maximal effect; nearly all actives have a fitted effect of over 60% in size
# [10] = target: Retinaldehyde dehydrogenase 3 (Homo sapiens) (UniProt P47895); test: qHTS for Inhibitors of the Aldehyde Dehydrogenase Family (ALDH1A3) Validation screen (AID 2061312); further: on the % scale 0 is the no-effect control and ±100 the full control effect; nearly all actives have a fitted effect of over 45% in size
# [11] = target: Retinal dehydrogenase 2 (Homo sapiens) (UniProt O94788); test: qHTS for Inhibitors of the Aldehyde Dehydrogenase Family (ALDH1A2) Confirmation screens (AID 2061314); further: potency means the concentration at half of the fitted maximal effect; nearly all actives have a fitted effect of over 65% in size
# [12] = BET inhibitor-based combinations targeting novel dependencies in MECOM-rearranged (r) AML: SET-2 cell line (AID 2202231); details: SET-2 AML cells viability, CellTiter-Glo luminescence, 48 h; viability: stronger effect = lower value, concentration not given here; further: nearly all actives have a fitted effect of over 35% in size; further: potency means the concentration at half of the fitted maximal effect;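 on viability: plate controls were DMSO treated cells for no effect and wells without cells for full effect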
# Method in brief: as §2
# [13] = BET inhibitor-based combinations targeting novel dependencies in MECOM-rearranged (r) AML: OCI-AML3 cell line (AID 2202232); details: Potency: OCI-AML3 viability; further: nearly all actives have a fitted effect of over 35% in size; further: potency means the concentration at half of the fitted maximal effect
# Method in brief: as §2
compound,measurement,setting,value
CC1CCC(C(=O)N(c2cc(C#CC(C)(C)C)sc2C(=O)O)C2CCC(O)CC2)CC1 (stereo not drawn),activation,[1],-32.4% and -8.93%
same,Potency,[2],inactive
same,Potency,[3],inactive
same,Potency,[4],20.9 µM (active)
same,Potency,[5],18.6 µM (active)
same,Potency,[6],inactive
Cc1ccc(NC(=O)c2ccc(CN3CCNCC3)cc2)cc1Nc1nccc(-c2cccnc2)n1,activation,[1],-16.1%
same,Potency,[2],inactive
same,Potency,[3],inactive
same,Potency,[4],18.6 µM (active)
same,Potency,[7],2.63 µM (active)
same,Potency,[6],23.5 µM (active)
Cc1cc(F)c(C(=O)Nc2cccc(-c3nncn3C(C)C)n2)cc1-n1cnc(C2CC2)c1,activation,[1],35%
same,Potency,[2],inactive
same,Potency,[3],inactive
same,Potency,[4],10.5 µM (active)
same,Potency,[7],20.9 µM (active)
same,Potency,[8],16.6 µM (active)
same,Potency,[5],18.6 µM (active)
COC(=O)/C=C/C(=O)N(O)CCCCNCc1ccc(COC(=O)Nc2cccc3ccccc23)cc1,Potency,[1],26.9 µM (active)
same,Potency,[2],inactive
same,Potency,[3],inactive
same,Potency,[7],5.9 µM (active)
same,Potency,[5],8.33 µM (active)
same,Potency,[6],8.33 µM (active)
C[C@@H](N)c1ccc(C(=O)Nc2ccnc3[nH]ccc23)cc1,activation,[1],21.5%
same,Potency,[2],inactive
same,Potency,[3],inactive
same,Potency,[4],3.72 µM (active)
same,Potency,[8],18.6 µM (active)
same,Potency,[5],16.6 µM (active)
same,Potency,[6],14.8 µM (active)
COc1cc2ncnc(-n3nc(-c4ccccn4)nc3N)c2cc1OC,activation,[1],13.4%
same,Potency,[2],inactive
same,Potency,[3],inactive
same,Potency,[4],1.48 µM (active)
same,Potency,[7],2.35 µM (active)
same,Potency,[8],4.68 µM (active)
same,Potency,[5],4.17 µM (active)
same,Potency,[6],6.61 µM (active)
CC(C)(CNC(=O)c1cccc(-c2noc(C(F)(F)F)n2)c1)c1coc(-c2ccccc2)n1,activation,[1],-0.477%
same,Potency,[2],inactive
same,Potency,[3],inactive
same,Potency,[4],23.5 µM (active)
same,Potency,[8],inactive
same,Potency,[5],11.8 µM (active)
CN(C)CC(=O)N1CCC(c2ccc(NC(=O)c3ncc(C#N)[nH]3)c(C3=CCCCC3)c2)CC1,activation,[1],-0.715%
same,Potency,[2],inactive
same,Potency,[3],inactive
same,Potency,[4],0.148 µM (active)
same,Potency,[8],5.25 µM (active)
COc1cc(N2CCN(C(C)=O)CC2)ccc1Nc1ncc(Cl)c(Nc2ccc(N3CCN(C(C)=O)CC3)cc2OC)n1,activation,[1],-5.36%
same,Potency,[2],inactive
same,Potency,[4],0.934 µM (active)
same,Potency,[7],6.61 µM (active)
same,Potency,[8],4.17 µM (active)
CC(C(=O)O)c1ccc2c(c1)[nH]c1ccc(Cl)cc12 (stereo not drawn),activation,[1],8.47% and -3.82%
same,Potency,[9],15.9 µM (active)
same,Potency,[10],inactive
same,Potency,[11],6.34 µM (active)
same,Potency,[3],inactive
FC(F)c1nc2ccccc2n1-c1nc(N2CCOCC2)nc(N2CCOCC2)n1,activation,[1],43.2% and 24.1%
same,Potency,[2],inactive
same,Potency,[12],3.72 µM (active)
same,Potency,[13],0.235 µM (active)
same,Potency,[4],0.209 µM (active)
NC(=O)c1noc([C@H](CCCC2CCCCC2)CC(=O)NO)n1,activation,[1],-7.14%
same,Potency,[2],inactive
same,Potency,[12],5.9 µM (active)
same,Potency,[4],18.6 µM (active)
same,Potency,[7],2.95 µM (active)
same,Potency,[8],5.25 µM (active)
same,Potency,[5],3.72 µM (active)
same,Potency,[6],6.61 µM (active)
COc1nccc(-c2c(-c3ccc(F)cc3)ncn2C2CCC(O)CC2)n1 (stereo not drawn),activation,[1],22% and -24.1%
same,Potency,[2],inactive
same,Potency,[3],inactive
same,Potency,[5],18.6 µM (active)
same,Potency,[6],inactive
OCc1ccc(-c2ccc(-c3ccc(CO)s3)o2)s1,activation,[1],23.8% and 25%
same,Potency,[2],inactive
same,Potency,[13],18.6 µM (active)
same,Potency,[4],13.2 µM (active)
same,Potency,[5],26.3 µM (active)
same,Potency,[6],26.3 µM (active)
CCCCc1nc2cc(/C=C/C(=O)NO)ccc2n1CCN(CC)CC,Potency,[1],27.3 µM (active)
same,Potency,[2],inactive
same,Potency,[12],0.662 µM (active)
same,Potency,[13],0.833 µM (active)
same,Potency,[4],0.332 µM (active)
same,Potency,[7],0.833 µM (active)
same,Potency,[8],0.833 µM (active)
same,Potency,[5],0.833 µM (active)
same,Potency,[6],1.18 µM (active)
N#CC[C@H](C1CCCC1)n1cc(-c2ncnc3[nH]ccc23)cn1,activation,[1],7.18% and -12.3%
same,Potency,[2],inactive
same,Potency,[3],inactive
same,Potency,[5],5.9 µM (active)
CN1CCc2c(n(Cc3ccc(C(=O)NO)cc3)c3ccccc23)C1,activation,[1],23.6%
same,Potency,[2],inactive
same,Potency,[4],20.9 µM (active)
same,Potency,[8],inactive
O=C(/C=C/c1cccc(S(=O)(=O)Nc2ccccc2)c1)NO,Potency,[1],5.44 µM (active)
same,Potency,[2],inactive
same,Potency,[12],0.263 µM (active)
same,Potency,[13],0.742 µM (active)
same,Potency,[7],0.934 µM (active)
same,Potency,[8],0.742 µM (active)
same,Potency,[5],0.934 µM (active)
same,Potency,[6],1.05 µM (active)
c1nc2nc(Nc3ccc(N4CCOCC4)cc3)nc(NC3CCCCC3)c2[nH]1,activation,[1],-34%
same,Potency,[2],inactive
same,Potency,[12],4.17 µM (active)
same,Potency,[4],0.372 µM (active)
same,Potency,[7],1.48 µM (active)
COc1cc2c(cc1OCCCN1CCCC1)N=C(N)C21CCC1,activation,[1],5.59%
same,Potency,[2],inactive
same,viability,[12],106%
same,Potency,[13],inactive
same,Potency,[7],inactive
same,Potency,[8],inactive
same,Potency,[5],inactive
same,Potency,[6],inactive
